# Bioassay records deposited in PubChem BioAssay by National Center for Advancing Translational Sciences (NCATS).
# Most compounds without a hit are left out; they make up all but 19% or so of the library.
# HT1080 IDH1KD tx = HT-1080 IDH1 knockdown cell toxicity (counter line); HT-1080 IDH1 knockdown viability, ATP luminescence, 48 h; Potency, µM (top dose mostly 46.1 µM), inactives show top-dose activity, negative = toxicity, most hits filed as cytotoxic; 2% of 360,000 active;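 also: potency is read from the fitted curve at half-maximal effect; 0% = DMSO wells and -100% = cell-free medium wells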
#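 IDH1KD HT-1080 cells, 750/well, RPMI + 5% FBS; compound pinned after 2 h settling; 48 h, 37 °C; CellTiter-Glo luminescence; % activity normalised to DMSO and no-cell wells; curves fitted, classed by r2 and efficacy.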
# IL-1B inflam inh = inhibitors of inflammasome signaling (IL-1 beta secretion); 4.7% of 360,000 active; AID 743279; activity change, % at 57.5 µM; THP-1 LPS/ATP IL-1B secretion, AlphaLISA, 16 h; active compounds read low; in the data active = activity change below about -50%; inconclusive = mostly about -30% to -49%
#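 Secreted IL-1B measured by AlphaLISA bead assay after 16 h compound exposure of THP-1 cells; compounds (final up to 57.5 uM) added 1 h before LPS (250 ng/mL) and ATP (1.25 mM) stimulation; lower signal means less secretion.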
# TDP1 cell noCPT = qHTS for Inhibitors of human tyrosyl-DNA phosphodiesterase 1 (TDP1): qHTS in cells in absence of CPT | DT40 Tdp1-/- hTDP1 cells, no CPT, ATP luminescence, 48 h | Potency, µM (doses to about 46.2 µM), for inactives: top-dose activity change, negative = growth inhibition, hits mostly inhibitors | 15% of 420,000 active | AID 686978, 2013; also: potency is read from the fitted curve at half-maximal effect; nearly all actives have a fitted effect of over 55% in size
#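 Compound effects on proliferation are scored in DT40 Tdp1-/-;hTDP1 cells in the absence of CPT. ATP levels (CellTiter-Glo luminescence) are recorded after a ≥48 hr, 37 °C incubation.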
# DT40 TDP1 CPT = DT40-hTDP1 cell growth loss with CPT; AID 686979; chicken DT40 Tdp1-/-;hTDP1 cells + 20 nM CPT, ATP luminescence, 48 h; Potency, µM (titrated, usually from 46.2 µM), for inactives: at the top dose activity change, negative = growth inhibition, most hits filed as inhibitors; 12% of 420,000 active; also: potency is read from the fitted curve at half-maximal effect; nearly all actives have a fitted effect of over 55% in size
#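 Chicken DT40 Tdp1-/- cells stably complemented with human TDP1 were seeded at 400 cells/well in medium containing 20 nM camptothecin, exposed to pin-transferred compounds, and grown at 37 °C for at least 48 hr. Viability was read as ATP luminescence.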
# HT1080-NT tox = kills 2HG-producing HT-1080-NT fibrosarcoma cells; HT-1080-NT fibrosarcoma viability, CellTiter-Glo ATP luminescence, 48 h; Potency, µM (highest dose often 46.1 µM), without a hit: top-dose activity, negative = less viability, actives largely listed as cytotoxic; 1.6% of 360,000 active; AID 686970;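 also: NT is the 2HG producing partner of a matched IDH1 knockdown line; potency is read from the fitted curve at half-maximal effect; 0% = DMSO-treated cells and -100% = media-only wells without cells; nearly all actives have a fitted effect of over 55% in size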
#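 Luminescent CellTiter-Glo readout after 48 hours of compound exposure at 37 degrees C defined viability of HT-1080-NT cells. Activity was normalized to DMSO wells and cell-free media wells; concentration-response curves were fitted and assigned curve classes.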
# * marks the source's active call; other numbers are inactive results; ? = inconclusive; · = not tested or not shown; [ ] = remark or other dose. Unless noted, calls follow the shape of the dose curve; as a rule, active = well fitted curve in the direction sought with a large enough effect; inconclusive = small, poorly fitted or top-dose-only effect, or another doubt; inactive = no such curve, though single readings can be large; an effect the other way counts as inactive or inconclusive. Unless noted, % is scaled to controls: 0 for no effect and ±100 for the full control effect.
SMILES,HT1080 IDH1KD tx,IL-1B inflam inh,TDP1 cell noCPT,DT40 TDP1 CPT,HT1080-NT tox
O=c1[nH]c(=O)n([C@H]2C[C@@H](O)[C@@H](CO)O2)cc1F,·,·,1.58µM*,5.01µM*,·
Cc1ccc(C(=O)c2oc3ccccc3c2NC(=O)c2cc(-c3ccccc3)on2)cc1,·,·,-0.4%,-8.7%,·
COc1ccc(C2=CC(c3c(C)nn(-c4ccccc4)c3Cl)n3nnnc3N2)cc1OC (centres undefined),?,-67.2*,14.6µM*,?,?
Cc1ccc2c(c1)S/C(=C/c1ccc[n+](CCO)c1)N2C,?,-26.0,1.16µM*,0.651µM*,-16.8%
CC(=O)c1ccccc1NC(=O)COC(=O)c1cc(C)oc1C,0.0%,10.1,-17.3%,7.9%,9.5%
CCC1CCCCN1C(=O)C1CC(c2cc(Cl)c(OC)cc2OC)=NO1 (centres undefined),-5.5%,-1.6,-15.9%,?,-3.6%
CCOC(=O)c1c(-c2ccccc2)oc2ccc(OC)cc12,-0.5%,16.4,?,-4.9%,-6.3%
COc1cc2c(c(OC)c1OC)-c1ccc(NC(=O)c3ccccc3)c(=O)cc1[C@@H](NC(C)=O)CC2,0.0%,4.2,-9.0%,3.3%,0.1%
CCCN1CCN(CCCNC(=O)c2ccc3c(Cl)c4c(nc3c2)CCCC4)CC1,?,-56.2*,8.2µM*,20.6µM*,?
OC(CBr)C[n+]1cc(Br)cc2ccccc21 (centres undefined),·,·,8.91µM*,7.08µM*,·
Oc1ccc(F)c(CN2CCN(c3ncc(Cc4ccccc4)cn3)CC2)c1,?,21.8,25.9µM*,?,?
CCCc1cc(=O)oc2c(C)c(OCC(=O)Nc3cccnc3)ccc12,6.5%,0.0,-7.4%,-28.1%,6.9%
CN1CCN(CC(=O)Nc2cc(S(=O)(=O)N3CCOCC3)ccc2Cl)CC1,-2.4%,-1.0,1.1%,-20.9%,-4.7%
COc1cc(Cl)c(C)cc1NC(=O)c1ccccc1NC(=O)CN1CCOCC1,12.4%,22.0,4.61µM*,2.59µM*,15.9%
CN(Cc1c(F)cccc1Cl)C(=O)c1ccc2ccccc2n1,-0.6%,14.3,?,?,1.2%
N#CC1=C(N)Oc2cc(N)ccc2C1c1ccsc1 (centres undefined),-2.0%,3.0,5.2%,0.1%,3.5%
Cc1cn([C@H](C(=O)NCCCCCCCCCCC(=O)N2CCN(C(=O)OC(C)(C)C)CC2)[C@@H](C)O)nn1,-6.7%,31.5,16.4µM*,23.1µM*,-3.1%
COc1ccc(/C=N/NC(=O)c2c(C)n(C)c3ccc(OC)cc23)c(OC)c1,7.1%,6.6,?,-26.0%,22.5%
Cn1cccc1-c1cc(C(=O)N/N=C/c2ccc(F)cc2)[nH]n1,-7.0%,?,?,-8.9%,-1.1%
Cc1ccccc1CNC(=O)Cn1ncn2nc(-c3cccs3)cc2c1=O,·,·,?,-14.8%,·
O=C(Cc1ccccc1)NCc1ccc2c(c1)OCO2,-3.4%,0.2,-4.6%,-5.7%,-4.5%
Nc1cc(S(=O)(=O)Nc2ccc(Cl)cc2)ccc1N1CCOCC1,-12.4%,-10.7,5.17µM*,7.31µM*,?
CCC(C)NC(=O)c1ccc2nc(CCc3ccccc3)oc2c1 (centres undefined),·,·,23.1µM*,?,·
CN(C)S(=O)(=O)Nc1cc(Cl)cc(Cl)c1,16.2%,44.0,?,18.4µM*,1.4%
COc1ccc2c(CN3CCCCCCC3)cc(=O)oc2c1,-12.4%,47.6,?,?,1.1%
SMILES,HT1080 IDH1KD tx,IL-1B inflam inh,TDP1 cell noCPT,DT40 TDP1 CPT,HT1080-NT tox
Cc1ccc(NC(=S)NCc2ccc(F)cc2)cc1,-2.3%,-4.4,25.9µM*,?,-3.5%
CCCCC(=O)NC(c1ccccc1)c1ccc2cccnc2c1O (centres undefined),?,137.2,0.731µM*,0.581µM*,?
CCOC(=O)c1cccc(NC(=O)CC2C(=O)N(c3ccc(Cl)cc3)C(=O)N2C2CCCC2)c1 (centres undefined),·,·,18.4µM*,20.6µM*,·
CN(C)CCCNc1ncc(C(F)(F)F)cc1Cl,6.9%,-1.1,-3.4%,3.6%,9.4%
COC(=O)[C@]12CCCCC=C1N(Cc1ccc(Cl)cc1Cl)C(=O)[C@H](CC(=O)NCc1cccc(C(F)(F)F)c1)C2,?,-3.5,?,?,?
CC(C)C[C@H]1CNC(=S)N1CC1CCCN1C[C@H](CC(C)C)N1C[C@H](Cc2ccc(O)cc2)N(CC2CCCCCC2)C1=S (some centres undefined),-3.3%,-5.4,18.4µM*,23.1µM*,-1.8%
O=c1c2ccccc2nnn1CSc1ccccc1F,14.3%,6.6,?,?,8.4%
O=C(CC(=O)Nc1ccccc1F)Nc1ccc2nc3n(c(=O)c2c1)CCCCC3,·,·,?,-10.6%,·
COc1ccccc1NC(=O)COc1ccc(-c2nn(C)c(=O)c3ccccc23)cc1,-26.0%,-8.3,7.31µM*,13µM*,-28.3%
CC(C)c1ccc(NC(=O)C2CCCN(S(=O)(=O)c3ccc4c(c3)C(C)(C)C(=O)N4C)C2)cc1 (centres undefined),-19.2%,58.3,?,?,-27.7%
CC(C)c1ccc(C(=O)Nc2cc(-c3ccccc3F)nn2-c2ccccc2)cc1,·,·,10.3µM*,20.6µM*,·
COCCn1c(=NC(=O)CCS(=O)(=O)c2ccccc2)sc2ccccc21,2.9%,-18.8,16.4µM*,20.6µM*,5.9%
Cc1nn(-c2ccc(F)cc2)c(-n2cccc2)c1C(=O)N1CCN(C(=O)c2ccco2)CC1,-0.7%,22.6,-5.1%,-16.6%,-1.7%
O=C(COc1ccc(Cl)cc1Cl)Nc1ccccn1,10µM*,-22.2,-6.3%,-19.3%,-24.7%[9.24 µM]
Cc1cccn2c(=O)c3cc(C(=O)NCc4ccco4)c(=N)n(C4CCCC4)c3nc12,9.5%,29.0,23.1µM*,?,15.5%
Cc1ccc(C)c(N2CCN(C(=O)c3ccc(Cl)c(NC4=NC5CS(=O)(=O)CC5S4)c3)CC2)c1 (centres undefined),-11.9%,-17.5,?,?,-9.3%
FC(F)(F)c1cccc(N2CCN(c3ccc4nnc(-c5ccccc5)n4n3)CC2)c1,-12.3%,?,?,16.4µM*,-1.7%
